PubChem BioAssay (NCATS)
A number with no mark means an inactive call. Activity calls are given as the source filed them. Calls follow the shape of the dose curve; as a rule, active = well fitted cell-killing curve with a large enough effect; inconclusive = small, poorly fitted or top-dose-only effect; inactive = flat fitted curve, though single readings scatter. Peptide text beside a SMILES is read from it.

Assay: Cell Viability - LYMP1-002 - Assay at 24 hr (AID 993)
Settings: LYMP1-002 lymphoblastoid cells viability; series mostly up to 92.2 µM; activity change, negative = cytotoxicity: at the top concentration
Source text: NIH Chemical Genomics Center [NCGC]
NIH Molecular Libraries Screening Centers Network [MLSCN]
National Institutes of Environmental Health Sciences [NIEHS]
National Toxicology Program [NTP]
We have developed a 1536-well cell-based assay for quantitative high throughput screening (qHTS) against a number of cell lines to determine in vitro cytotoxicity of small molecules. This particular assay uses a human lymphoblastoid cell line (LYMP1-002) purchased from Coriell Institute for Medical Research.
NCGC Assay Protocol Summary:
The CellTiter-Glo luminescent cell viability assay (Promega) is a homogeneous method to measure the number of viable cells in culture. The end point readout of this assay is based on quantitation of intracellular ATP, an indicator of metabolic activity, using the luciferase reaction. Luciferase catalyzes the oxidation of beetle Luciferin to oxyluciferin and light in the presence of ATP. The luminescent signal is proportional to amount of ATP present.
Using the CellTiter-Glo luminescent cell viability assay, the amount of cellular ATP was measured in the lymphoblastoid cell line with complete culture medium following compound treatment for 24 hours. The assay was performed in opaque white Kalypsys 1536-well plates. In the screen, tetraoctylammonium bromide was used as positive control. Library compounds were measured for their ability to cause acute toxicity in the cell line, as reflected by a decrease in intracellular ATP levels, in a concentration-dependent manner. […] AC50 values were determined from concentration-response data modeled with the standard Hill equation.
qHTS protocol for CellTiter Glo lymphoblastoid cellular assay
[Step] [Parameter] [Value] [Description]
1. Reagent; 5 uL; 2500 lymphoblastoid cells/well
2. Time; 5 hr; 37 C incubation
4. Controls; 23 nL; Tetraoctylammonium bromide 6.4pM to 92 uM
5. Time; 24 hr; 37 C incubation
6. Reagent; 5 uL; CellTiter Glo reagent
7. Time; 30 min; Room Temperature
8. Detection; Luminescence; Viewlux plate reader
Keywords: cell viability, cytotoxicity, lymphoblastoid cell line, luminescence, NTPHTS, NTPHTS_NCGC, NIEHS, DSSTox, MLSMR, MLSCN, NIH Roadmap, qHTS, NCGC
% is scaled to controls: 0 for no effect and ±100 for the full control effect; potency is read from the fitted curve at half-maximal effect.

SMILES	activity change, negative = cytotoxicity	Potency
COc1c2occc2cc2ccc(=O)oc12	-4.65%	–
Cc1ccc(C)c(OCCCC(C)(C)C(=O)O)c1	3.02%	–
CCc1nc(N)nc(N)c1-c1ccc(Cl)cc1	-8.01%	–
COC(=O)[C@H](Cc1ccccc1)NC(=O)[C@@H](N)CC(=O)O (H-Asp-Phe-OMe)	3.64%	–
CCCc1cc(=O)[nH]c(=S)[nH]1	1.11%	–
CCCCC(CC)COC(=O)C(C#N)=C(c1ccccc1)c1ccccc1 (stereo not drawn)	-5.83%	–
c1ccc2[nH]c(-c3cscn3)nc2c1	-17.6%	–
Nc1ccc(S(N)(=O)=O)cc1	-0.726%	–
CC(=O)Nc1ccc(O)cc1	-2.55%	–
NS(=O)(=O)c1cc(C(=O)O)c(NCc2ccco2)cc1Cl	8.33%	–
CN(C)c1ccc2nc3ccc(=[N+](C)C)cc-3sc2c1	–	10 µM (active)
Cc1cc(O)c2c(c1)C(=O)c1cc(O)cc(O)c1C2=O	-9.27%	–
CS(=O)(=O)OCCCCOS(C)(=O)=O	–	inactive
